Measured values reported in PubChem BioAssay (NCATS).
Several values for one entry are separate records, joined by “and”; a condition that tells them apart may be missing. Equal values may be shown once. Results filed as inconclusive are left out. Where a call stands in place of a potency, no number is given. Values without a mark were called inactive. Activity calls are given as the source filed them. Calls follow the shape of the dose curve; as a rule, active = well fitted curve in the direction sought with a large enough effect; inconclusive = small, poorly fitted or top-dose-only effect, or another doubt; inactive = no such curve, though single readings can be large; an effect the other way counts as inactive or inconclusive.

Tests used:
[1] = Quantitative highthroughput screen to assess conditional lethalithy of NOMO1 cells grown in RPMI1640 with untreated serum (RPMI+s) (AID 1963876); also: nearly all actives have a fitted effect of over 35% in size; also: potency is read from the fitted curve at half-maximal effect
Method in brief: (§1)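 Each medium arm—HPLM with 10% dialyzed FBS, or RPMI1640 with 5 mM glucose and 10% untreated or dialyzed FBS—was screened against an 11-point, 3-fold compound titration for 48 h at 37 °C, with CellTiter-Glo luminescence as endpoint.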

[2] = Quantitative highthroughput screen to assess conditional lethalithy of NOMO1 cells grown in RPMI1640 with dialyzed fetal bovine serum (RPMI+ds) (AID 1963877); also: nearly all actives have a fitted effect of over 30% in size; also: potency is read from the fitted curve at half-maximal effect; as to viability: series mostly up to about 46 µM
Method in brief: as §1

[3] = Quantitative highthroughput screen to assess conditional lethalithy of P12 Ichikawa cells grown in Human Plasma-Like Medium with dialyzed fetal bovine serum (HPLM+ds) (AID 1963879); details: Potency: viability; also: nearly all actives have a fitted effect of over 35% in size; also: potency is read from the fitted curve at half-maximal effect; as to viability: series mostly up to about 46 µM
Method in brief: as §1

[4] = Quantitative highthroughput screen to assess conditional lethalithy of P12 Ichikawa cells grown in RPMI1640 with dialyzed fetal bovine serum (RPMI+ds) (AID 1963880); details: Potency: P12-Ichikawa viability; also: nearly all actives have a fitted effect of over 35% in size; also: potency is read from the fitted curve at half-maximal effect
Method in brief: as §1

[5] = Quantitative highthroughput screen to assess conditional lethalithy of P12 Ichikawa cells grown in RPMI1640 with untreated serum (RPMI+s) (AID 1963881); details: Potency: viability; also: nearly all actives have a fitted effect of over 35% in size; also: potency is read from the fitted curve at half-maximal effect; as to viability: series mostly up to about 46 µM
Method in brief: as §1

[6] = Quantitative highthroughput screen to assess conditional lethalithy of SEM cells grown in Human Plasma-Like Medium with dialyzed fetal bovine serum (HPLM+ds) (AID 1963882); also: nearly all actives have a fitted effect of over 35% in size; also: potency is read from the fitted curve at half-maximal effect; as to viability: series mostly up to about 46 µM
Method in brief: as §1

[7] = Quantitative highthroughput screen to assess conditional lethalithy of SEM cells grown in RPMI1640 with unreated serum (RPMI+s) (AID 1963883); also: nearly all actives have a fitted effect of over 35% in size; also: potency is read from the fitted curve at half-maximal effect
Method in brief: as §1

[8] = Quantitative highthroughput screen to assess conditional lethalithy of SEM cells grown in RPMI1640 with dialyzed fetal bovine serum (RPMI+ds) (AID 1963884); also: nearly all actives have a fitted effect of over 35% in size; also: potency is read from the fitted curve at half-maximal effect; as to viability: series mostly up to about 46 µM
Method in brief: as §1

[9] = Cellular viability qHTS for adrenocortical cancer (ACC) cell line NCI-H295R (AID 1963990); also: nearly all actives have a fitted effect of over 60% in size; also: potency is read from the fitted curve at half-maximal effect
Method in brief: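 IC50 and maximal efficacy derive from four-parameter logistic modelling of titration curves, with reads scaled between DMSO-only wells (0%) and doxorubicin hydrochloride (100% inhibition). Compounds spanned up to 46 uM over 48 h.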

[10] = Quantitative highthroughput screen to assess conditional lethalithy of NOMO1 cells grown in Human Plasma-Like Medium with dialyzed fetal bovine serum (HPLM+ds) (AID 1963878); also: nearly all actives have a fitted effect of over 35% in size
Method in brief: as §1

[11] = Cellular viability qHTS for adrenocortical cancer (ACC) cell line SW-13 (AID 1963989); details: SW-13 ACC cells viability, CellTiter-Glo, 48 h; activity (max response): hits give low values;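 also: cells grown in serum-free medium with ITS supplement; nearly all actives have a fitted effect of over 65% in size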
Method in brief: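 Luminescent ATP read-out (CellTiter-Glo, 20 min at room temperature) measured metabolically competent SW-13 cells after 48 h compound treatment. Final concentrations spanned up to 46 uM; bortezomib served as positive control.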

SMILES	Potency [1]	Potency [2]	Potency [3]	Potency [4]	Potency [5]	Potency [6]	Potency [7]	Potency [8]	Potency [9]	Potency [10]	activity (max response) [11]
CC[C@H](NC(=O)[C@H](C)NC)C(=O)N1C[C@@H](O)C[C@H]1Cc1c(-c2[nH]c3cc(F)ccc3c2C[C@H]2C[C@H](O)CN2C(=O)[C@H](CC)NC(=O)[C@H](C)NC)[nH]c2cc(F)ccc12	0.935 µM (active)	2.35 µM (active)	2.96 µM (active)	2.64 µM (active)	3.32 µM (active)	inactive					
CCOC(=O)C1=C[C@@H](OC(CC)CC)[C@H](NC(C)=O)[C@@H](N)C1	inactive	inactive	inactive	inactive	inactive		inactive	inactive	inactive		
CC[C@H](CO)Nc1nc(NCc2ccccc2)c2ncn(C(C)C)c2n1	inactive	inactive	inactive	inactive	inactive	inactive			31.6 µM (active)		
CC(=O)O[C@H]1C[C@@H]2CC[C@H]3[C@H]4C[C@H]([N+]5(C)CCCCC5)[C@@H](OC(C)=O)[C@@]4(C)CC[C@@H]3[C@@]2(C)C[C@H]1N1CCCCC1	inactive	inactive	inactive	inactive	inactive		inactive				
COc1cccc(N(C)C(=S)Oc2ccc3c(c2)CCCC3)n1	inactive	inactive	inactive	inactive	inactive	inactive	inactive	inactive			
Nc1ccn([C@@H]2O[C@H](CO)[C@H](O)C2(F)F)c(=O)n1	0.0833 µM (active)	0.0833 µM (active)	0.0833 µM (active)	0.0526 µM (active)	0.0743 µM (active)	0.0118 µM (active)	0.0166 µM (active)	0.0059 µM (active)			
CC(=O)OCC(=O)[C@@]1(O)[C@H](C)C[C@H]2[C@@H]3C=C(C)C4=Cc5c(cnn5-c5ccccc5)C[C@]4(C)[C@@H]3[C@@H](O)C[C@@]21C	inactive	inactive						0.0148 µM (active)		inactive	3.11%
O=C1C(CCC(O)c2ccc(F)cc2)C(c2ccc(O)cc2)N1c1ccc(F)cc1 (stereo not drawn)	inactive	inactive	inactive	inactive	inactive	inactive	inactive	inactive			
CCCCC(C=O)NC(=O)C(CC(C)C)NC(=O)OCc1ccccc1 (stereo not drawn)	inactive	inactive	inactive								
CC1(O)CC(c2nc(-c3ccc4ccc(-c5ccccc5)nc4c3)c3c(N)nccn23)C1 (stereo not drawn)	3.72 µM (active)	3.72 µM (active)	7.43 µM (active)	5.9 µM (active)	4.69 µM (active)	2.35 µM (active)	1.18 µM (active)				-21%
CC(=O)O[C@]1(C(C)=O)CC[C@@H]2[C@@H]3C[C@H](C)C4=CC(=O)CC[C@]4(C)[C@H]3CC[C@@]21C	inactive	inactive	inactive	inactive		inactive	inactive	inactive			
C1=CCOCc2cc(ccc2OCCN2CCCC2)Nc2nccc(n2)-c2cccc(c2)OCC1	7.43 µM (active)	6.62 µM (active)	10.5 µM (active)	13.2 µM (active)	13.2 µM (active)	3.32 µM (active)	4.18 µM (active)	4.18 µM (active)			
CNC(=O)c1cc(COc2nnc(Nc3ccc(Cl)cc3)c3ccoc23)ccn1	inactive	inactive	inactive	inactive	inactive	16.6 µM (active)			12.6 µM (active)		
NC(=O)N1c2ccccc2CC(=O)c2ccccc21	inactive	inactive	inactive	inactive	inactive	inactive	inactive	inactive			10.8%
COc1ccc(CCC(=O)Nc2nc3ccc(Cl)cc3s2)cc1OC	inactive	inactive	inactive	inactive	inactive	inactive	inactive	inactive			
CC1(C)[C@H]2CC[C@]3(C)[C@@H](C(=O)C=C4[C@@H]5C[C@@](C)(C(=O)O)CC[C@]5(C)CC[C@]43C)[C@@]2(C)CC[C@@H]1O	inactive	inactive	inactive	inactive	inactive	inactive	inactive	inactive			
CCOc1cc(N)c(Cl)cc1C(=O)NCC1CN(Cc2ccc(F)cc2)CCO1 (stereo not drawn)	inactive	inactive	inactive	inactive	inactive	inactive		inactive			-20% and -11.9%
CN[C@H]1[C@@H](O)[C@@H]2O[C@@H]3O[C@H](C)CC(=O)[C@]3(O)O[C@@H]2[C@@H](NC)[C@H]1O	inactive	inactive	inactive	inactive	inactive		inactive	inactive			
CCCCC(=O)O[C@]1(C(=O)CO)[C@@H](C)C[C@H]2[C@@H]3CCC4=CC(=O)C=C[C@]4(C)[C@@]3(F)[C@@H](O)C[C@@]21C	inactive	inactive							inactive	inactive	-3.35% and -9.39%
OC[C@H]1O[C@@H](Oc2ccc(O)cc2)[C@H](O)[C@@H](O)[C@H]1O	inactive	inactive	inactive	inactive	inactive	inactive	inactive	inactive			
Clc1ccc2c(N3CCN(CCCN4CCN(c5ccnc6cc(Cl)ccc56)CC4)CC3)ccnc2c1	inactive	inactive					7.24 µM (active)		inactive	inactive	-23.4%
